Source: PubChem BioAssay AID463173 (ICCB-Longwood Screening Facility, Harvard Medical School, 2010)
Among all 52,000 compounds or so, about 4,300 (8.3%) were called active. This excerpt belongs to a sample that is enriched for actives. A number with no mark means an inactive call. Rule as the data show it: active = survival mostly below about 52% (no sharp cut-off); inactive = mostly above about 56%.

These compounds were tested on DeltatarO mutant (assay: S. aureus survival, RN4220 and DeltatarO strains – OD600, teichoic acid synthesis inhibitors, primary screen (AID 463173)). Details: S. aureus RN4220 wild type/DeltatarO growth, OD600, 18 h, active compounds read low, screened at 18.75 µg/mL (by protocol).

| Compound | survival |
| --- | --- |
| Cc1ccc(CCNC(=O)c2sc3ncccc3c2-n2c(C)ccc2C)cc1 | 64% |
| CCc1ccc(OCc2nc(-c3ccc(-n4cccc4)cc3)no2)cc1 | 82% |
| CC(C)Oc1ccc(CN2CCc3nc(Nc4ccc5c(c4)OCCO5)ncc3C2)cc1 | 77% |
| O=C(Nc1ccc(Cl)cc1)N1CCN(c2ccc3nnc(-c4ccccc4)n3n2)CC1 | 72% |
| Cc1ccc(-c2nc(S(=O)(=O)c3ccc(C)cc3)c(SCC(=O)c3ccccc3)o2)cc1 | 52% |
| CCOC(=O)c1c(-c2ccc(OC)cc2)oc2ccc(OCc3ccc(Br)cc3)cc12 | 63% |
| CCc1nc2ccc(C(=O)NCCc3ccc(SC)cc3)cc2nc1CC | 76% |
| Cc1ccc(CNC(=O)Cn2c(=O)n(Cc3ccc(F)cc3)c(=O)c3sc4ccccc4c32)cc1 | 92% |
| COc1ccccc1/C=C/c1nc(C#N)c(N2CCN(C)CC2)o1 | 92% |
| COc1cc(NC(=O)CSc2ccc(-c3sc(C)nc3C)nn2)cc(OC)c1 | 6% (active) |
| CCOC(=O)c1cnc2c(ccc3ccccc32)c1Nc1cccc(Cl)c1 | 14% (active) |
| Cc1cc(S(=O)(=O)Nc2ccc3oc4c(c3c2)CCCC4)ccc1Cl | 41% (active) |
| COc1ccc(C2=NC3(CCCCCC3)N(CC(=O)Nc3cccc(Cl)c3)C2=O)cc1 | 68% |
| COc1cc(CN2CCN(C(=O)c3cccc4ccccc34)CC2)cc(OC)c1OC | 72% |
| CN(C)c1ccc(C(CNS(=O)(=O)c2ccc(F)cc2F)N2CCOCC2)cc1 (centres undefined) | 69% |
| CCN1c2ccccc2-c2nc(SCC(=O)Nc3cc(OC)cc(OC)c3)ncc2S1(=O)=O | 37% (active) |
| CCc1ccccc1N1CC(c2nc3ccccc3n2CCOc2ccc(Cl)c(C)c2)CC1=O (centres undefined) | 3% (active) |

| Compound | survival |
| --- | --- |
| CC1CCc2c(sc3nnn(Cc4ccccc4)c(=O)c23)C1 (centres undefined) | 3% (active) |
| CC1CCC(NC(=O)c2ccc3c(c2)N(Cc2ccccc2)C(=O)c2ccccc2S3=O)CC1 (centres undefined) | 104% |
| O=C(Cn1nc(-c2ccc(Cl)cc2)c2ccccc2c1=O)Nc1cccc(C(F)(F)F)c1 | 34% (active) |
| CCOC(=O)c1cc(C)n(CC2CCC(C(=O)Nc3ccccc3OC)CC2)c1C (centres undefined) | 107% |
| COc1ccc(C2CC(=O)Nc3c2c(=O)[nH]c2nc4ccccc4n32)cc1 (centres undefined) | 66% |
| COC(=O)CC(=O)CSc1nc(C)cc(C(F)(F)F)c1C#N | 83% |
| COc1cc(OC)c(NC(=O)C(NS(=O)(=O)c2cccc3nsnc23)c2ccccc2)cc1Cl (centres undefined) | 60% |
| N#Cc1c[nH]n2c(=O)cc(Cc3ccccc3)nc12 | 68% |
| COc1ccc(C2c3[nH]c4ccccc4c3CCN2C(=O)CCC2CCCC2)cc1 (centres undefined) | 95% |
| CCC1CN(C(=O)N2CCC(C(=O)NCc3ccc(C)o3)CC2)c2ccccc2O1 (centres undefined) | 87% |
| O=C(Nc1ccc(C(=O)N2CCN(c3ccc(F)cc3)CC2)cc1)c1nsc2ccccc12 | 81% |
| Cc1cc(-n2c(SCC(=O)NCc3ccccc3)nc3ccsc3c2=O)ccc1Cl | 87% |
| O=c1c2ccccc2nc(-c2ccc(Cl)cc2)n1CCCCOc1ccc(F)cc1 | 45% (active) |
| CCOc1ccc(S(=O)(=O)Nc2ccc3oc4c(c3c2)CC(C)CC4)cc1 (centres undefined) | 44% |
| COc1ccc2oc(-c3cccc(NC(=O)c4sc5c([N+](=O)[O-])cccc5c4Cl)c3)nc2c1 | 77% |
| COc1cc2c(cc1OC)C(COc1ccc(F)cc1)N(C(=O)c1ccc(S(=O)(=O)N3CCCC3)cc1)CC2 (centres undefined) | 81% |
| O=C(CSc1nc(Nc2ccc(F)cc2)c2ccccc2n1)c1ccc(F)cc1 | 124% |
